# Source: the supplement of paper PMC10941209
# Tested on: HFF
# Test: cell viability relative to DMSO control; higher = less cytotoxic
# Settings: 1 µM; 72 h
# Procedure: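 Single-dose cytotoxicity screen of the MMV Pandemic Response Box at 1 uM on human foreskin fibroblasts (HFF), 72 h at 37 C. Viability measured by MTT (OD 550 nm) and normalised to the DMSO control (% survival).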
row,Structure (SMILES),cell viability [%]
1,CCC[C@@H]1C[C@@H](C(=O)N[C@@H]([C@H]2O[C@H](SC)[C@H](O)[C@@H](O)[C@H]2O)[C@H](C)Cl)N(C)C1,66.8
2,OB1OCc2c1ccc(Cl)c2F,68.5
3,O=S(=O)(Nc1ccccc1)c1ccc(NC(=S)Nc2ccccc2)cc1,66.2
4,Nc1nc(=O)c(Br)c(-c2ccccc2)[nH]1,64.9
5,CC(C)Nc1ncnc2c1cnn2-c1ccc(Cl)cc1,71.9
6,Oc1c(C(Nc2ccccn2)c2ccccc2)ccc2cccnc12 (configuration not stated),69.9
7,C=CCc1cc(Cc2cnc(N)nc2N)cc(OC)c1O,72.9
8,NC1C2CC3CC(C2)CC1C3 (configuration not stated),66.1
9,Cc1cc(CCCOc2c(C)cc(-c3noc(C(F)(F)F)n3)cc2C)on1,65.5
10,O=C(Nc1nnc(-c2ccccc2)o1)c1ccc(F)cc1,65.2
11,CCc1cc(Cc2cnc(N)nc2N)cc2c1N(C)CCC2C (configuration not stated),71.9
12,NNC(=O)c1ccncc1,62.8
13,Cc1c(N)cccc1Cn1ccc(OCCc2cccs2)cc1=O,60.5
14,CSc1ccc2c(c1)C(N1CCN(C)CC1)Cc1ccccc1S2 (configuration not stated),65
15,CC(=O)Nc1cc(NS(=O)(=O)c2ccc(Cl)cc2)cc2c(Cl)[nH]nc12,67.2
16,O=C(O)c1ccccc1Sc1ncnc2sc3c(c12)CCC3,67.7
17,COc1cc(C(C(=O)NC2CCCCC2)N(C(=O)Cc2c[nH]c3ccccc23)c2ccc(C(C)C)cc2)cc(OC)c1OC (configuration not stated),66.3
18,CC(=O)NC[C@H]1CN(c2ccc(N3CCSCC3)c(F)c2)C(=O)O1,67.2
19,CC(C)=CCC/C(C)=C/CNCCNC1C2CC3CC(C2)CC1C3 (configuration not stated),80.2

row,Structure (SMILES),cell viability [%]
1,O=c1[nH]c(=O)n(Cc2cccc(Oc3ccccc3)c2)cc1Nc1ccccc1,63.8
2,Oc1c(C(Nc2nc3ccccc3s2)c2ccc(OC(F)F)cc2)ccc2cccnc12 (configuration not stated),57.5
3,C=C(C)n1c(=O)n(Cc2ccccc2C)c2ccccc21,63
4,Cc1ccc(NC(=O)c2cc(Cl)ccc2O)cc1,65.7
5,Nc1cnn(C2OC(CO)C(O)C2O)c(=O)n1 (configuration not stated),63.5
6,CN(C)c1[nH]c(=O)ncc1F,72
7,Cc1nc(Nc2ccc(F)cc2)nc(N2CCc3ccccc3C2C)c1C (configuration not stated),65.9
8,CC1CN(c2ncnc3c2c(-c2ccccc2)cn3-c2ccc(F)cc2)CC(C)O1 (configuration not stated),75.3
9,CC[C@H](CO)Nc1nc(NCc2ccccc2)c2ncn(C(C)C)c2n1,68.9
10,CCOc1ccc(C(=O)NCCc2ccccc2)cc1,63.9
11,C[C@H]1COc2c(N3CCN(C)CC3)c(F)cc3c(=O)c(C(=O)O)cn1c23,66
12,Cc1nc2ccc(Oc3ccccc3)cc2c2c1CCN2CCc1ccccc1,76.7
13,CCCCN1C[C@H](O)[C@@H](O)[C@H](O)[C@H]1CO,63.2
14,Cc1ccc(Oc2ccccc2-c2csc(N=C3NCCCN3)n2)c(C)c1,68.5
15,O=C(Nc1ccc(N2CCN(C(=O)c3ccccc3)CC2)cc1)c1ccc2c(c1)OCO2,60.1
16,O=C(c1nc2c(C(F)(F)F)cc(C3CC3)cn2c1Cl)N1CCN([C@H]2CC[C@H](O)CC2)C(=O)C1,61.7
17,CCc1cc(O)c(Oc2ccc(C(N)=O)cc2F)cc1F,67.9
18,Cc1oncc1C(=O)Nc1ccc(C(F)(F)F)cc1,65.7
